PubChem BioAssay (NCATS)
Results filed as inconclusive are left out. Where a call stands in place of a potency, no number is given. Calls of active or inactive are those of the source. Unless noted, calls follow the shape of the full dose curve.

Key:
[1] = qHTS for Inhibitors of the Functional Ribonucleoprotein Complex (vRNP) of Lassa (LASV) Arenavirus: Viability assay - alamar blue signal for LASV Primary Screen (AID 1347083; calls by dose curve; tested in HEK293 reporter line; also: nearly all actives have a fitted effect of over 80% in size; also: potency is read from the fitted curve at half-maximal effect)
[2] = qHTS for Inhibitors of the Functional Ribonucleoprotein Complex (vRNP) of Lymphocytic Choriomeningitis Arenaviruses (LCMV): Viability assay - alamar blue signal for LCMV Primary Screen (AID 1347085; calls by dose curve; tested in HEK293 reporter line; also: series mostly up to about 57 µM; nearly all actives have a fitted effect of over 80% in size)
[3] = target: Nucleoprotein (Lymphocytic choriomeningitis virus (strain Armstrong)) (UniProt P09992); test: qHTS for Inhibitors of the Functional Ribonucleoprotein Complex (vRNP) of Lymphocytic Choriomeningitis Arenaviruses (LCMV): LCMV Primary Screen - GLuc reporter signal (AID 1347086); also: series mostly up to about 57 µM; nearly all actives have a fitted effect of over 70% in size
Nucleoprotein (Lymphocytic choriomeningitis virus (strain Armstrong)), sequence (P09992 whole entry, looked up): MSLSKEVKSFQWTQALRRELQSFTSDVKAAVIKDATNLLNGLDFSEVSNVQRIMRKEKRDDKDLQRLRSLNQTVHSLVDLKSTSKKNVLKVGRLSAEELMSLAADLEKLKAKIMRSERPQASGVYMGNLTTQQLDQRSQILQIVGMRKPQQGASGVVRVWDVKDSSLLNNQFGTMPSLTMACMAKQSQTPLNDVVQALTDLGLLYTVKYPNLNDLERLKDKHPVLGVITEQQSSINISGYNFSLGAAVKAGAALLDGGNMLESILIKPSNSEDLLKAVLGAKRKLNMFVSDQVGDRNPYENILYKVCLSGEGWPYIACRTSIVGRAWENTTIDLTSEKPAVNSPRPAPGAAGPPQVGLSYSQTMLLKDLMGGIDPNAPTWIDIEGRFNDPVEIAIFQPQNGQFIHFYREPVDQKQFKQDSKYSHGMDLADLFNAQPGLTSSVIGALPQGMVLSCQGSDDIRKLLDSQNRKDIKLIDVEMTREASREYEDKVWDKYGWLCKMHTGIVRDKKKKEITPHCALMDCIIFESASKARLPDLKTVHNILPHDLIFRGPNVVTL

CCCCCCCC(=O)[O-].CCCCCCCC(=O)[O-].[Zn+2]
Potency [1]: inactive | Potency [2]: inactive | Potency [3]: inactive

Nc1ncnc2c1ncn2[C@@H]1O[C@H](CO)[C@@H](O)[C@H]1O
Potency [1]: inactive | Potency [2]: inactive | Potency [3]: inactive

NC(=O)c1cnccn1
Potency [1]: inactive | Potency [2]: inactive

Nc1ccc([N+](=O)[O-])c(C(F)(F)F)c1
Potency [1]: inactive | Potency [2]: inactive | Potency [3]: inactive

CCc1cccc(CC)c1NC(=O)CN(CC(=O)O)CC(=O)O
Potency [1]: inactive | Potency [2]: inactive | Potency [3]: inactive

CO[C@@]1(NC(=O)CSCC#N)C(=O)N2C(C(=O)O)=C(CSc3nnnn3C)CS[C@@H]21
Potency [1]: inactive | Potency [2]: inactive | Potency [3]: inactive

CN[C@@H]1[C@@H](O)[C@@H](O[C@@H]2[C@H](O)[C@H](O[C@H]3OC(CN)=CC[C@H]3N)[C@@H](N)C[C@H]2N)OCC1(C)O (stereo not given in full)
Potency [1]: inactive | Potency [2]: inactive | Potency [3]: inactive

CCn1cc(C(=O)O)c(=O)c2cc(F)c(N3CCNC(C)C3)c(F)c21 (stereo not given)
Potency [1]: inactive | Potency [2]: inactive | Potency [3]: inactive

CC[N+](CC)(CC)CCOc1cccc(OCC[N+](CC)(CC)CC)c1OCC[N+](CC)(CC)CC
Potency [1]: inactive | Potency [2]: inactive | Potency [3]: inactive

O=c1cc[nH]c(=S)[nH]1
Potency [1]: inactive | Potency [2]: inactive | Potency [3]: inactive

NC(N)=Nc1nc(CSCC/C(N)=N/S(N)(=O)=O)cs1
Potency [1]: inactive | Potency [2]: inactive | Potency [3]: inactive

FC1(F)C(F)(F)C(F)(F)C2(F)C(F)(F)C(F)(F)C(F)(F)C(F)(F)C2(F)C1(F)F (stereo not given)
Potency [1]: inactive | Potency [2]: inactive | Potency [3]: inactive

CN(c1nccc(=O)[nH]1)C1CCN(c2nc3ccccc3n2Cc2ccc(F)cc2)CC1
Potency [1]: 30.6 µM (active) | Potency [2]: inactive | Potency [3]: inactive

CC(C)(C)c1ccc(O)cc1
Potency [1]: inactive | Potency [2]: inactive | Potency [3]: inactive

CCCCCCCCCCCCSCCOCCO
Potency [1]: inactive | Potency [2]: inactive | Potency [3]: inactive

CN[C@@H]1[C@H](O)[C@H](NC)[C@H]2O[C@@]3(O)C(=O)C[C@@H](C)O[C@H]3O[C@@H]2[C@H]1O
Potency [1]: inactive | Potency [2]: inactive | Potency [3]: inactive

CNCCCC12CCC(c3ccccc31)c1ccccc12
Potency [1]: inactive | Potency [2]: inactive | Potency [3]: inactive

CCCCCCCCCCCCCCCC(=O)O
Potency [1]: inactive | Potency [2]: inactive | Potency [3]: inactive

Nc1ccc(S(=O)(=O)Nc2ccccn2)cc1
Potency [1]: inactive | Potency [2]: inactive | Potency [3]: inactive

CC(O)CN(CCN(CC(C)O)CC(C)O)CC(C)O (stereo not given)
Potency [1]: inactive | Potency [2]: inactive | Potency [3]: inactive

NS(=O)(=O)c1cc(C(=O)O)cc(N2CCCC2)c1Oc1ccccc1
Potency [1]: inactive | Potency [2]: inactive | Potency [3]: inactive

N#CSCC(=O)O
Potency [1]: inactive | Potency [2]: inactive | Potency [3]: inactive

Cc1cnc(NC(=O)C2=C(O)c3ccccc3S(=O)(=O)N2C)s1
Potency [1]: inactive | Potency [2]: inactive | Potency [3]: inactive

CC1(C)O[C@@H]2C[C@H]3[C@@H]4C[C@H](F)C5=CC(=O)C=C[C@]5(C)[C@@]4(F)[C@@H](O)C[C@]3(C)[C@]2(C(=O)CO)O1
Potency [1]: inactive | Potency [2]: inactive | Potency [3]: inactive

CC(=O)O[C@@H]1CC2C3CCc4cc(OC(=O)c5ccccc5)ccc4C3CCC2(C)[C@H]1OC(C)=O (stereo not given in full)
Potency [1]: inactive | Potency [2]: inactive | Potency [3]: inactive

COc1cc(O)cc(O)c1
Potency [1]: inactive | Potency [2]: inactive | Potency [3]: inactive

CC(C)OC(=O)OCOP(=O)(CO[C@H](C)Cn1cnc2c(N)ncnc21)OCOC(=O)OC(C)C
Potency [1]: inactive | Potency [2]: inactive | Potency [3]: inactive

Cc1ccc(Cl)c(Nc2ccccc2C(=O)O)c1Cl
Potency [1]: inactive | Potency [2]: inactive | Potency [3]: inactive

CC(=O)OCC(COC(C)=O)OC(C)=O
Potency [1]: inactive | Potency [2]: inactive | Potency [3]: inactive

OC1(c2ccccc2)CCNCC1
Potency [1]: inactive | Potency [2]: inactive | Potency [3]: inactive

Nc1ccc(S(=O)(=O)Nc2ccnn2-c2ccccc2)cc1
Potency [1]: inactive | Potency [2]: inactive | Potency [3]: inactive

Cc1cc(NS(=O)(=O)c2ccc(N)cc2)no1
Potency [1]: inactive | Potency [2]: inactive | Potency [3]: inactive

c1ccc2c(CC3=NCCN3)cccc2c1
Potency [1]: inactive | Potency [2]: inactive | Potency [3]: inactive

N[C@@H](COP(=O)(O)O)C(=O)O
Potency [1]: inactive | Potency [2]: inactive | Potency [3]: inactive

CC[N+](C)(CC)CCOC(=O)C1c2ccccc2Oc2ccccc21
Potency [1]: inactive | Potency [2]: inactive | Potency [3]: inactive

CCCC(=O)O[C@]1(C(=O)COC(=O)CC)CC[C@H]2[C@@H]3CCC4=CC(=O)CC[C@]4(C)[C@H]3[C@@H](O)C[C@@]21C
Potency [1]: inactive | Potency [2]: inactive | Potency [3]: inactive

Cc1cc2cc3c(C)cc(=O)oc3c(C)c2o1
Potency [1]: inactive | Potency [2]: inactive | Potency [3]: inactive

Cc1ccsc1/C=C/C1=NCCCN1C
Potency [1]: inactive | Potency [2]: inactive | Potency [3]: inactive

Cc1nnc(C(C)C)n1C1C[C@H]2CC[C@@H](C1)N2CC[C@H](NC(=O)C1CCC(F)(F)CC1)c1ccccc1 (stereo not given in full)
Potency [1]: inactive | Potency [2]: inactive | Potency [3]: inactive

CC(=O)OCC(=O)[C@@]1(O)[C@H](C)C[C@H]2[C@@H]3CCC4=CC(=O)C=C[C@]4(C)[C@@]3(F)[C@@H](O)C[C@@]21C
Potency [1]: inactive | Potency [2]: inactive | Potency [3]: inactive

CS(=O)(=O)c1ccc([C@@H](O)[C@@H](CO)NC(=O)C(Cl)Cl)cc1
Potency [1]: inactive | Potency [2]: inactive | Potency [3]: inactive

NCCS(=O)(=O)O
Potency [1]: inactive | Potency [2]: inactive | Potency [3]: inactive
